Assay results from PMC7862700, “An all-to-all approach to the identification of sequence-specific readers for epigenetic DNA modifications on cytosine”.

Columns and labels:
Test in all cases: DAPPL (digital affinity profiling via proximity ligation, sequencing); 10 mM Tris-HCl pH 7.5, 50 mM NaCl, 1 mM DTT, 4% glycerol, room temperature, 30 min; GST-TFs on glutathione beads, 16-mer random dsDNA library, 0.1% formaldehyde crosslink after washing; high values mean tight binding
Details in all cases: protein: recombinant; tags: N-terminal GST; dsDNA, one strand shown
[1] = target: T1, FLI1 (Homo sapiens, UniProt Q01543 1-452)
T1 sequence: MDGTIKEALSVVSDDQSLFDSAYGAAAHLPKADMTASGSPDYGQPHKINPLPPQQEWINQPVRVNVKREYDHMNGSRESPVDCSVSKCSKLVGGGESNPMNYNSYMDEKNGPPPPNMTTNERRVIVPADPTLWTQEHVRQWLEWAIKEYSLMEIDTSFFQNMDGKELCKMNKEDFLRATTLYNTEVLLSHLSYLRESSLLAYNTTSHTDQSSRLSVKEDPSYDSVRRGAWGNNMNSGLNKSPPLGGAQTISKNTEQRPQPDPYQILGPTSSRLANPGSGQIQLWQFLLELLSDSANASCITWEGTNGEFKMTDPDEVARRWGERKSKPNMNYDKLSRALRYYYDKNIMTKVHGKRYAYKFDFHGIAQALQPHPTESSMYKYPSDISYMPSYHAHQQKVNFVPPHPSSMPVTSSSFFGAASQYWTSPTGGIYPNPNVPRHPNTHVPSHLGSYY
Outline: (§1)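 Yeast served to express human transcription factors as GST fusions, which were then captured on glutathione beads and labelled with DNA barcodes. Pooled with a tag-only sample, they were incubated with 200 nmole of a 16-mer random double-stranded DNA library for 30 min at room temperature in Tris/NaCl/DTT/glycerol buffer, washed, crosslinked with 0.1% formaldehyde, ligated by proximity, amplified by PCR and sequenced. Dividing each hexamer's read frequency for a factor by its frequency for the tag-only sample gives the binding signal.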

[2] = target: T2, ELK1 (Homo sapiens, UniProt P19419 1-428)
T2 sequence: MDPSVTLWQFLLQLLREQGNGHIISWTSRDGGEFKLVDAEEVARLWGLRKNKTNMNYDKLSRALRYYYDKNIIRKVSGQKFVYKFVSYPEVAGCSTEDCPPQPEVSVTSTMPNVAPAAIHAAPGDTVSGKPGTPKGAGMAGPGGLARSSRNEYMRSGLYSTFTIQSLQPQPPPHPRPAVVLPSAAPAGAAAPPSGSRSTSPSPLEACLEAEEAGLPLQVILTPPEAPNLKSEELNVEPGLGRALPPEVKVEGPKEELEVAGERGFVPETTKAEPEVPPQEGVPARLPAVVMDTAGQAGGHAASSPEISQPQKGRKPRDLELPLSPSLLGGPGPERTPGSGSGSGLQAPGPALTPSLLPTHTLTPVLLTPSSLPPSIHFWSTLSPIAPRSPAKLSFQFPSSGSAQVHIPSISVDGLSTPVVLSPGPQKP
Outline: as §1

[3] = target: T3, GABPA (Homo sapiens, UniProt Q06546 1-454)
T3 sequence: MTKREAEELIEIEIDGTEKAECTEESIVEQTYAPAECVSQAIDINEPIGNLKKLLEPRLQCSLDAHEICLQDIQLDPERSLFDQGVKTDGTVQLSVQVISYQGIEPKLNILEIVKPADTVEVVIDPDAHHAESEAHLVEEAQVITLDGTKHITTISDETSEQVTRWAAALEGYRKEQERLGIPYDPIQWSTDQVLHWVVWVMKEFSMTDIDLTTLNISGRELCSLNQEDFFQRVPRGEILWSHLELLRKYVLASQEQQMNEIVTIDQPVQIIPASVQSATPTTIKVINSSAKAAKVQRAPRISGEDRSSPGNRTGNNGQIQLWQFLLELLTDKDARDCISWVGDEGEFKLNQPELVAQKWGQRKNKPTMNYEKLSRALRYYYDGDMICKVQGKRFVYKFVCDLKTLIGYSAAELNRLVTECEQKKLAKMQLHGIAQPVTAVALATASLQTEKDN
Outline: as §1

[4] = target: ELF1 (Homo sapiens, UniProt P32519 1-619)
Outline: as §1

[5] = target: T4, EHF (Homo sapiens, UniProt Q9NZC4 1-300)
T4 sequence: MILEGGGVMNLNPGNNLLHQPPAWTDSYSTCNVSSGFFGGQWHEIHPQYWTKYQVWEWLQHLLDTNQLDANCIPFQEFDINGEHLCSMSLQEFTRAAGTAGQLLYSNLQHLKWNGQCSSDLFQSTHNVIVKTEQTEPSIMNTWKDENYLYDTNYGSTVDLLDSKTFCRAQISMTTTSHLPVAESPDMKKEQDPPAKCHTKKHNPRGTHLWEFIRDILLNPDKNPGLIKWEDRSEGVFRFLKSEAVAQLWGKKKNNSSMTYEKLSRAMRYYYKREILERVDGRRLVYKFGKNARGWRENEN
Outline: as §1

[6] = target: SPIB (Homo sapiens, UniProt Q01892 1-262)
Outline: as §1

[7] = target: T5, ELK3 (Homo sapiens, UniProt P41970 1-407)
T5 sequence: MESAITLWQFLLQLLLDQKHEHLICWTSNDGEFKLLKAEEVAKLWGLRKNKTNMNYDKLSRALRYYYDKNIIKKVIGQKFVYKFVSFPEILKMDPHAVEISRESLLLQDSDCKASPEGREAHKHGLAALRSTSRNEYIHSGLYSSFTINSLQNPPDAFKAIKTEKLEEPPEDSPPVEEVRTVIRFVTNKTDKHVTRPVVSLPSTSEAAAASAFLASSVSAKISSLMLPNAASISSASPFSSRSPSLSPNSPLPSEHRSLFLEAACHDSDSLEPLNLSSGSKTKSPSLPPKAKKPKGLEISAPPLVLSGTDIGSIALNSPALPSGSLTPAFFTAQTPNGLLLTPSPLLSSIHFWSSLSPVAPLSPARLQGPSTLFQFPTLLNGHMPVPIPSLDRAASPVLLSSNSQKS
Outline: as §1

[8] = target: T6, SPIC (Homo sapiens, UniProt Q8N5J4 1-248)
T6 sequence: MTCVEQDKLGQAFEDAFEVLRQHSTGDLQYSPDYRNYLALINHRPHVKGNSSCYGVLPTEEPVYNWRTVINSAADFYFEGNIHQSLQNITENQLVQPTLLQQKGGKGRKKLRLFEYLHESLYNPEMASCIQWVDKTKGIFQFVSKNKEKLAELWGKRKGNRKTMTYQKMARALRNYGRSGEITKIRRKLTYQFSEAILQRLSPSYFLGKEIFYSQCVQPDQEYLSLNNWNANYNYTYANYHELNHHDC
Outline: as §1

[9] = target: ELF4 (Homo sapiens, UniProt Q99607 1-663)
Outline: as §1

[10] = target: T7, ELK4 (Homo sapiens, UniProt P28324-2 1-405)
T7 sequence: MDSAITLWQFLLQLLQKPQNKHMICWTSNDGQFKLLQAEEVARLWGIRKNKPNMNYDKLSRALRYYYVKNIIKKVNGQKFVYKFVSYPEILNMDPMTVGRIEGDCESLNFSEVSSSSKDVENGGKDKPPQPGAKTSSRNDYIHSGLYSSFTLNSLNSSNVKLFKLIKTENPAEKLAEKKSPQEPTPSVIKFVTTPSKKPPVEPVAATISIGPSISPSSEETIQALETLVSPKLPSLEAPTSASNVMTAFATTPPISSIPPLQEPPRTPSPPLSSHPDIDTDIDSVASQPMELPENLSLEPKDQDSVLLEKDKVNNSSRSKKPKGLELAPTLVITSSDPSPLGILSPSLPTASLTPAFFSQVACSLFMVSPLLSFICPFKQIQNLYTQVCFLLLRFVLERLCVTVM
Outline: as §1

[11] = target: T8, ETV2 (Homo sapiens, UniProt O00321 1-342)
T8 sequence: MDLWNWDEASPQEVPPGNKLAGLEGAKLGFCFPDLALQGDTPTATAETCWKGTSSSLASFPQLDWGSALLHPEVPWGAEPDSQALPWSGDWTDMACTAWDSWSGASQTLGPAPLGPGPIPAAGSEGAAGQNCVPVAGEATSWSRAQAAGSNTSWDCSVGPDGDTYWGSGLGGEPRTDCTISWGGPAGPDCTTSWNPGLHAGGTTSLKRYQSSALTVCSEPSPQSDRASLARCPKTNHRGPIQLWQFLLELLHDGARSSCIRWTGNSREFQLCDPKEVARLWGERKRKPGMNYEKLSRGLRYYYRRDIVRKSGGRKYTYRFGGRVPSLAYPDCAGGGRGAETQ
Outline: as §1

[12] = target: T9, ERF (Homo sapiens, UniProt P50548 1-548)
T9 sequence: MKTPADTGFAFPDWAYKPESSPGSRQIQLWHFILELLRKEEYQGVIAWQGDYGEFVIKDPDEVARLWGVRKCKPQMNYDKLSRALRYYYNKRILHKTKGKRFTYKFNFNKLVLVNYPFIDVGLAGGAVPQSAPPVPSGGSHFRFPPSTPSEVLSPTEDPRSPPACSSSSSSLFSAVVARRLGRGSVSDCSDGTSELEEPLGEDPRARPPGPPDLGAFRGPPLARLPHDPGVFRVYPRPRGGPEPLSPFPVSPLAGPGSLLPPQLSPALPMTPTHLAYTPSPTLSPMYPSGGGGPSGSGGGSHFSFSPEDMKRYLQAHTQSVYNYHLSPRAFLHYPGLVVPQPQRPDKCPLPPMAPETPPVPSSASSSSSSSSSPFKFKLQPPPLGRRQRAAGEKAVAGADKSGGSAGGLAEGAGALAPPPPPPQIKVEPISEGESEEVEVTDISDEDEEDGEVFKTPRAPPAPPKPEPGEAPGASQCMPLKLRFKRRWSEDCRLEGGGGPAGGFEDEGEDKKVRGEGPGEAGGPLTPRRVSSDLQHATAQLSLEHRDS
Outline: as §1

[13] = target: T10, ETV3L (Homo sapiens, UniProt Q6ZN32 1-361)
T10 sequence: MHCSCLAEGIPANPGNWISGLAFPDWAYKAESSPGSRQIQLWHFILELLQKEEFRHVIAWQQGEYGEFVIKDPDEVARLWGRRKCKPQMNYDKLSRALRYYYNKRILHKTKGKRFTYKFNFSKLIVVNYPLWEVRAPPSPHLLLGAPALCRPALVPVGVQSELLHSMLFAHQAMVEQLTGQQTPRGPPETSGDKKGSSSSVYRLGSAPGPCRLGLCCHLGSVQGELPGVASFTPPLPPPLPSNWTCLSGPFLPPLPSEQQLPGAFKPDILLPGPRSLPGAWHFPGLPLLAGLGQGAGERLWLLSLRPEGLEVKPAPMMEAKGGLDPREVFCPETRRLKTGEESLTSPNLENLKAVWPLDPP
Outline: as §1

[14] = target: T11, ETS2 (Homo sapiens, UniProt P15036 1-469)
T11 sequence: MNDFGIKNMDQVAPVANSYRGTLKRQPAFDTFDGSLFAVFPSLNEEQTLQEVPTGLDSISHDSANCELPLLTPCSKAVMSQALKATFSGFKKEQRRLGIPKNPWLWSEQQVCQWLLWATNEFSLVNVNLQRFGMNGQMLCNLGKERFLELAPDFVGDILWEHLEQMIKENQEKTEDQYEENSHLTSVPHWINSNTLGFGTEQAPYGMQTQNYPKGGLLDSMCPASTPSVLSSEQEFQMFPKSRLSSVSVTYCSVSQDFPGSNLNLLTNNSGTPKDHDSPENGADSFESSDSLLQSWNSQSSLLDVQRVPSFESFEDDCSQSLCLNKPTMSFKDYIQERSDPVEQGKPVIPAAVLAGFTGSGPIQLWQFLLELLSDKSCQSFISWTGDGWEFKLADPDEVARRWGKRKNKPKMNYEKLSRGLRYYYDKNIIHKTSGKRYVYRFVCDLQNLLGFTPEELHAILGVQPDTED
Outline: as §1

[15] = target: T12, ETV3 (Homo sapiens, UniProt P41162-2 1-143)
T12 sequence: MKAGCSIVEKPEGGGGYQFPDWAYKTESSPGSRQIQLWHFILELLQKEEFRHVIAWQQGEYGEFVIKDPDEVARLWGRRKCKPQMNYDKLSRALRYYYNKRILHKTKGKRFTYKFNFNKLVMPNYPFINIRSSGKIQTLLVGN
Outline: as §1

ELF1, sequence (P32519 whole entry): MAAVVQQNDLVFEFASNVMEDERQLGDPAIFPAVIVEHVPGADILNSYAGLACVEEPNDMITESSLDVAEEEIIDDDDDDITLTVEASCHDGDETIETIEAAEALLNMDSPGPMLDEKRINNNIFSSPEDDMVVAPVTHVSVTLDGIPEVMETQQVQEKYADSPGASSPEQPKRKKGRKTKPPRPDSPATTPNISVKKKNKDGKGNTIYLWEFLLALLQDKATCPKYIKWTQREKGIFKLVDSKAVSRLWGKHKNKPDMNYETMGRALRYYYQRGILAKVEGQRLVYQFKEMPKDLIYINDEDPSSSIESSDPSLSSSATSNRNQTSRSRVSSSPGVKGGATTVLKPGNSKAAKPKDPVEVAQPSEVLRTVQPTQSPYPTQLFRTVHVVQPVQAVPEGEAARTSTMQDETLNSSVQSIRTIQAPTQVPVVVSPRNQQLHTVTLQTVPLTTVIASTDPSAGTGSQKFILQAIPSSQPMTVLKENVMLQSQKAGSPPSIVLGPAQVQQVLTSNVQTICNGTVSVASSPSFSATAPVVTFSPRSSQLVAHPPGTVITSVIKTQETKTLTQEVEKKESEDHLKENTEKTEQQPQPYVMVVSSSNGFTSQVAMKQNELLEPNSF
ELF4, sequence (Q99607 whole entry): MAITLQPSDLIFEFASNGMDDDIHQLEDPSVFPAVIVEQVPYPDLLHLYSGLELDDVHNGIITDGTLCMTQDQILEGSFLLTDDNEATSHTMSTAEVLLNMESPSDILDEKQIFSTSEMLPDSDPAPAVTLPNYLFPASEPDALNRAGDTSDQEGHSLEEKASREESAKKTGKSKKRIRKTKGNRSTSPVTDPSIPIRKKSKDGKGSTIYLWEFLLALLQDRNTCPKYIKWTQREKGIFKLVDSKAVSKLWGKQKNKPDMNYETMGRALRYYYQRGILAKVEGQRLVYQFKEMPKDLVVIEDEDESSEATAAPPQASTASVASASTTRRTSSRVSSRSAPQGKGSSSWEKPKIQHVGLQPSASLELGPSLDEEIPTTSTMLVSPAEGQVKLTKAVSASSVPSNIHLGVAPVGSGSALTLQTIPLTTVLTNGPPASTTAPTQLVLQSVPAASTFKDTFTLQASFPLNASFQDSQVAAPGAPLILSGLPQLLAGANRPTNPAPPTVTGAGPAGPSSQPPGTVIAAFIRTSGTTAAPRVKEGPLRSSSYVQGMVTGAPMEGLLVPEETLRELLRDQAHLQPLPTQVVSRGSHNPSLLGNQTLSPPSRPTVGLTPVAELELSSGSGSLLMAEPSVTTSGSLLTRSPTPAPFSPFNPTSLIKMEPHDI
SPIB, sequence (Q01892 whole entry): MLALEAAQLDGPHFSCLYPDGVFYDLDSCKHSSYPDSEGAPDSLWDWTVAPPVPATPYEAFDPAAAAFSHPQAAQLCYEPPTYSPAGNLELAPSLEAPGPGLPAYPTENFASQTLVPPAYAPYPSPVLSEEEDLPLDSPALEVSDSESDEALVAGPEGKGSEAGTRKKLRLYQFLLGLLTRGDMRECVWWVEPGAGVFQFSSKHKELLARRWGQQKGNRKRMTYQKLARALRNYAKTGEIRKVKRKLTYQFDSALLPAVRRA

TGATAG
binding signal [1]: 1.14 fold enrichment (6-mer frequency, TF over GST control)
binding signal [2]: 1.07 fold enrichment (6-mer frequency, TF over GST control)
binding signal [3]: 1.03 fold enrichment (6-mer frequency, TF over GST control)
binding signal [4]: 1.09 fold enrichment (6-mer frequency, TF over GST control)
binding signal [5]: 1.01 fold enrichment (6-mer frequency, TF over GST control)
binding signal [6]: 1.05 fold enrichment (6-mer frequency, TF over GST control)
binding signal [7]: 1.09 fold enrichment (6-mer frequency, TF over GST control)
binding signal [8]: 1.05 fold enrichment (6-mer frequency, TF over GST control)
binding signal [9]: 1.03 fold enrichment (6-mer frequency, TF over GST control)
binding signal [10]: 1.02 fold enrichment (6-mer frequency, TF over GST control)
binding signal [11]: 1.09 fold enrichment (6-mer frequency, TF over GST control)
binding signal [12]: 1.04 fold enrichment (6-mer frequency, TF over GST control)
binding signal [13]: 1.05 fold enrichment (6-mer frequency, TF over GST control)
binding signal [14]: 1.06 fold enrichment (6-mer frequency, TF over GST control)
binding signal [15]: 1.05 fold enrichment (6-mer frequency, TF over GST control)
